Potency and outcome data for eight molecules are collected here from PubChem BioAssay (Tox21).

A short description of assay [1]: A CellTox Green Cytotoxicity Assay to monitor cytotoxicity in HepG2 cells - 0 hour (AID 1224882). Note: nearly all actives have a fitted effect of over 35% in size. Note: potency is the fitted concentration of half-maximal effect. A digest of the protocol: (§1)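 HepG2 cells, 600/well, preincubated 5 h with CellTox Green dye, then exposed to Tox21 compounds in DMSO at 37 C for up to 40 h. Dead-cell DNA fluorescence read at the indicated time point.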
The nature of assay [2]: A CellTox Green Cytotoxicity Assay to monitor cytotoxicity in HEK293 cells - 8 hour (AID 1224884). Note: nearly all actives have a fitted effect of over 35% in size. The essentials:
(§2)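 HEK293 cells, 600/well, were preincubated 5 hours and then exposed to compounds at 37 C for up to 40 hours. A cell-impermeant cyanine dye staining dead-cell DNA was read by fluorescence at 0, 8, 16, 24, 32 and 40 h time points.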

Assay [3] in a line: qHTS RealTime-Glo MT Cell Viability Assay in HEK293 cells - 24 hour (AID 1224886). Note: nearly all actives have a fitted effect of over 50% in size. Note: potency is the fitted concentration of half-maximal effect. The essentials: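 Assay medium contained NanoLuc luciferase plus cell-permeant prosubstrate, added with HEK293 cells at 600 cells/well. After 5 h at 37 C/5% CO2 compounds were added; plates stayed at 37 C for 40 h with serial luminescence reads.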
Assay [4] is described as follows: A CellTox Green Cytotoxicity Assay to monitor cytotoxicity in HEK293 cells - 16 hour (AID 1224888). Note: nearly all actives have a fitted effect of over 35% in size. The essentials:
as §2

The nature of assay [5]: qHTS RealTime-Glo MT Cell Viability Assay in HepG2 cells - 0 hour (AID 1224889). Note: nearly all actives have a fitted effect of over 50% in size. The essentials: (§3)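 qHTS, HepG2, 600 cells/well, RealTime-Glo (NanoLuc + prosubstrate) added with cells; 5 h preincubation; DMSO compound addition; 37 C; luminescence at 0/8/16/24/32/40 h.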
The nature of assay [6]: A CellTox Green Cytotoxicity Assay to monitor cytotoxicity in HepG2 cells - 8 hour (AID 1224890). Note: nearly all actives have a fitted effect of over 45% in size. Note: potency is the fitted concentration of half-maximal effect. The essentials: as §1
The target in assay [7] is Estrogen receptor (Homo sapiens) (UniProt P03372). Put plainly: qHTS assay to identify small molecule antagonists of the estrogen receptor alpha (ER-alpha) signaling pathway using the BG1 cell line in the presence of 0.1 nM 17-beta-estradiol (AID 1259244). Note: nearly all actives have a fitted effect of over 50% in size. The essentials: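 VM7Luc4E2 cells (endogenous full-length ER-alpha, 4×ERE-luciferase), kept 5 days in phenol red-free, charcoal-stripped FBS medium; 4,000 cells/well. Compounds added with 0.1 nM (final) 17beta-estradiol, 22 hr at 37C; luminescence read with ONE-Glo after 30 min.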

Assay [8] in a line: qHTS assay to identify small molecule HDAC inhibitors - cell viability counter screen (AID 1259365). Note: series mostly up to about 92 µM; nearly all actives have a fitted effect of over 50% in size. A digest of the protocol: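 Counter screen in wild-type HCT-116 cells: compounds dissolved in DMSO are pin-transferred onto overnight-plated cells and left 2hr at 37C. ATP-based CellTiter-Glo luminescence then measures viable cells.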
Assay [9] in a line: qHTS assay to identify small molecule agonists of the sonic hedgehog signaling (Shh) pathway - cell viability counter screen (AID 1259366). Note: nearly all actives have a fitted effect of over 50% in size. Note: potency is the fitted concentration of half-maximal effect. The essentials:
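Cells are plated at 2,000 per well and left 4hr at 37C, 5% CO2 before compound addition. After 23hr of treatment, CellTiter-Fluor reagent is added for 1hr at 37C and fluorescence is measured.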

A short description of assay [10]: qHTS assay to identify small molecule antagonists of the sonic hedgehog signaling (Shh) pathway - cell viability counter screen (AID 1259367). Note: nearly all actives have a fitted effect of over 55% in size. Note: potency is the fitted concentration of half-maximal effect. The essentials: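 Cells: 3T3 Gli1-Luc, 2,000/well, 4 hr pre-incubation. Compounds in DMSO, then conditioned medium. Incubation 24 hr, 37C, 5% CO2. CellTiter-Fluor at 23 hr, 1 hr, fluorescence.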
Assay [11] is described as follows: qHTS assay to identify small molecule agonists of the sonic hedgehog signaling (Shh) pathway (AID 1259368; calls by dose curve;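 note: NIH/3T3-derived 3T3Gli1-Luc cells carrying a stable Gli1-driven firefly luciferase reporter; series mostly up to about 92 µM; nearly all actives have a fitted effect of over 15% in size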). The essentials:
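NIH/3T3-derived 3T3Gli1-Luc cells with stably integrated Gli1-driven firefly luciferase, 2,000 cells/well, compounds added after 4 hr. Incubated 24 hr at 37C, 5% CO2; luminescence read after 30 min with luciferase reagent at room temperature.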

The nature of assay [12]: A CellTox Green Cytotoxicity Assay to monitor cytotoxicity in HepG2 cells - 32 hour (AID 1224883). Note: nearly all actives have a fitted effect of over 50% in size. Note: potency is the fitted concentration of half-maximal effect. A digest of the protocol:
as §1

Assay [13] in a line: qHTS RealTime-Glo MT Cell Viability Assay in HepG2 cells - 16 hour (AID 1224885). Note: nearly all actives have a fitted effect of over 50% in size. The essentials:
as §3

A short description of assay [14]: qHTS assay to identify small molecule antagonists of the androgen receptor (AR) signaling pathway using the MDA cell line in the presence of 0.5 nM R1881 - cell viability counter screen (AID 1259242). Note: nearly all actives have a fitted effect of over 45% in size. A digest of the protocol: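 MDA-kb2 cells (MMTV-luciferase, AR/GR responsive) were treated with compounds plus 0.5 nM R1881 (final) for 16 hr at 37C, 0% CO2. Viability was then read in the same wells as live-cell protease fluorescence (CellTiter-Fluor, 30 min).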

Assay [15] has as its target Androgen receptor (Homo sapiens) (UniProt P10275). The assay can be described thus: qHTS assay to identify small molecule antagonists of the androgen receptor (AR) signaling pathway using the MDA cell line in the presence of 0.5 nM R1881 (AID 1259243). Note: nearly all actives have a fitted effect of over 50% in size. Note: potency is the fitted concentration of half-maximal effect. A digest of the protocol: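 MDA-kb2 cells (MMTV-luciferase, responsive to AR and GR) at 3,000/well, rested 5 h at 37C, 0% CO2, then given compounds plus 0.5 nM R1881 (final) for 16 hr. Luciferase read with ONE-Glo after 30 min at room temperature.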

Assay [16] can be described thus: qHTS assay to identify small molecule phospholipidosis (PLD) inducers (AID 1259344; active = well fitted curve in the direction sought with a large enough effect; an effect the other way counts as inactive or inconclusive). The essentials: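 Phospholipidosis is scored by imaging LipidTOX-stained pits in HepG2 cells exposed to compound for 24 h at 37 C; pit counts and integrated intensities per well and per cell serve as outputs.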
Assay [17] can be described thus: qHTS assay to identify small molecule HDAC inhibitors (AID 1259364). Note: nearly all actives have a fitted effect of over 45% in size. Note: potency is the fitted concentration of half-maximal effect. A digest of the protocol:
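Wild-type HCT-116 cells, plated overnight at 37 C, exposed to compounds 2 hr at 37 C; luminogenic HDAC-Glo substrate then added 30 min at room temperature. Luminescence reports relative endogenous class I/II HDAC activity.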

A short description of assay [18]: qHTS RealTime-Glo MT Cell Viability Assay in HEK293 cells - 8 hour (AID 1224887). The essentials:
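600 cells/well were plated with the nonlytic NanoLuc/prosubstrate reagent, pre-incubated 5 h, then given 23 nL of compound in DMSO. Incubation at 37 C for 40 h, with luminescence from viable-cell-reduced substrate read repeatedly from 0 h.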

A short description of assay [19]: qHTS assay to identify small molecule antagonists of the estrogen receptor alpha (ER-alpha) signaling pathway using the BG1 cell line in the presence of 0.1 nM 17-beta-estradiol - cell viability counter screen (AID 1259241). Note: nearly all actives have a fitted effect of over 40% in size. The essentials:
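Cells were plated and left 24 hr, compounds in DMSO were pinned in, 17beta-estradiol was added to 0.1 nM final, and after 22 hr CellTiter-Fluor reagent was added for 30 min before fluorescence was read.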

Assay [20] can be described thus: A CellTox Green Cytotoxicity Assay to monitor cytotoxicity in HEK293 cells - 32 hour (AID 1224881). Note: nearly all actives have a fitted effect of over 40% in size. A digest of the protocol:
as §2

The structures appear in SMILES notation. A number with no mark means an inactive call. Results filed as inconclusive are left out. Active and inactive are the calls of the source. Unless noted, calls come from the whole dose curve; as a rule, active = well fitted curve in the direction sought with a large enough effect in the repeat runs; inconclusive = weak or mixed curves; inactive = no such curve, though single readings can be large; an effect the other way counts as inactive or inconclusive.

Estrogen receptor (Homo sapiens), sequence (P03372 whole entry, looked up): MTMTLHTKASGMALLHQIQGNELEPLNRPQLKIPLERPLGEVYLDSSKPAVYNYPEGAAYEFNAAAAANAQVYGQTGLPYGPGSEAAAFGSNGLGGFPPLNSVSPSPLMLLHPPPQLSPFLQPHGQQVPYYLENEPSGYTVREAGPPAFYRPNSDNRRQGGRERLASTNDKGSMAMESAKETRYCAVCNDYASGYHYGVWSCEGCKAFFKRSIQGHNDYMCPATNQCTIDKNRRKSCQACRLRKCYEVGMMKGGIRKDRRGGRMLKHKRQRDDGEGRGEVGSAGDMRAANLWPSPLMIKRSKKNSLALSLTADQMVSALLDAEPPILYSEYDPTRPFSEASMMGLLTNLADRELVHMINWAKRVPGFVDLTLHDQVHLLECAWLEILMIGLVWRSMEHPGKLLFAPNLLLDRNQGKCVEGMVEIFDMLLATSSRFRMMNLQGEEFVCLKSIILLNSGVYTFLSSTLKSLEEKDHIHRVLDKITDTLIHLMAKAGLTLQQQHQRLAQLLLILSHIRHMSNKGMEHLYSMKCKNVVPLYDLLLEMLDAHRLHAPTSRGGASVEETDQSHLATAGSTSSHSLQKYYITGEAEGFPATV
Androgen receptor (Homo sapiens), sequence (P10275 whole entry, looked up): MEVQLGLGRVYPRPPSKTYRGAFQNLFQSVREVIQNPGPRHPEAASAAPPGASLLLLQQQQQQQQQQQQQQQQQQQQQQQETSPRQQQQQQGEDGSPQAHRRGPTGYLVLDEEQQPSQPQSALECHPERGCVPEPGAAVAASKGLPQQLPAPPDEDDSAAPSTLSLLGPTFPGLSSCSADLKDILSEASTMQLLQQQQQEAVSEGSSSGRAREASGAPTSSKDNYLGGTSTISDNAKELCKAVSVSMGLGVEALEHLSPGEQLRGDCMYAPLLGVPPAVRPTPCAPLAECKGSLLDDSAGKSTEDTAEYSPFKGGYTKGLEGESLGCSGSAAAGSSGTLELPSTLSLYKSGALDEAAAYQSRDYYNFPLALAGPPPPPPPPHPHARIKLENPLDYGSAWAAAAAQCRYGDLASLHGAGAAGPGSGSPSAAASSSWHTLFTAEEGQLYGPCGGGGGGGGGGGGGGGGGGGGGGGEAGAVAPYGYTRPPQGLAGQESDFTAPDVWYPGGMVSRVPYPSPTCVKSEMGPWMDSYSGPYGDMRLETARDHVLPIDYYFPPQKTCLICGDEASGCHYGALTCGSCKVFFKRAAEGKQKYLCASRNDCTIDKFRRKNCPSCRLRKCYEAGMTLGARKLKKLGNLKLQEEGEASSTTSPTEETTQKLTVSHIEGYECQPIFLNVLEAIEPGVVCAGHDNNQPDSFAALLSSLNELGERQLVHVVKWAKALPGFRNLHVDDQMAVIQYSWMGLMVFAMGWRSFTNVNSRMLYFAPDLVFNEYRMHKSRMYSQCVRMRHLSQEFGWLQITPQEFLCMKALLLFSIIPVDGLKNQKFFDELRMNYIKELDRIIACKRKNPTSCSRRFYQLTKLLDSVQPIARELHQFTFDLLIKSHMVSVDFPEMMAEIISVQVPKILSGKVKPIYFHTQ

For the molecule `OCc1cc(C(O)CNCCCCCCOCCCCc2ccccc2)ccc1O` (stereo not drawn), the Potency entry in [1], in [2], in [4], in assay [5], in assay [6] and in assay [7] was “inactive” each time. The Potency entry in assay [8] is “inactive”. In addition, the figures for the Potency in assay [3], in assay [9] and in [10] were 19 µM (active), 3.76 µM (active) and 4.73 µM (active), respectively. Besides, the call in [11] was inactive.
As to `Cc1cccc(C)c1OCC(=O)N[C@@H](Cc1ccccc1)[C@@H](O)C[C@H](Cc1ccccc1)NC(=O)[C@H](C(C)C)N1CCCNC1=O`, the Potency result in [1], in [12], in assay [2], in [13], in assay [4] and in [5] was “inactive” each time. For the same molecule, the Potency result in assay [6], in assay [14], in assay [16] and in assay [17] was “inactive” each time. The Potency in assay [3] was 23.9 µM (active); in assay [15], 23.7 µM (active); in assay [9] it was 15 µM (active); in [10] it was 23.7 µM (active). In addition, in assay [11], the result was inactive.
For the molecule `CCCCC`, the Potency result in assay [12], in assay [2], in assay [13], in assay [3], in [18] and in assay [5] was “inactive” each time. Also, the Potency entry in [6], in assay [19], in assay [14], in [16], in [8] and in assay [9] was “inactive” throughout. The Potency in assay [17] is 1.69 µM (active). For the same molecule, the result in assay [11] was inactive.
Turning to `CCCCCCCCCCCCCCCCCCOS(=O)(=O)O`, the Potency result in [1], in assay [13], in assay [18], in assay [5], in [19] and in [14] was “inactive” throughout. The Potency result in assay [17], in assay [8], in assay [9] and in [10] was “inactive” each time. In assay [11], the molecule was called inactive.
On to `CNCCCCOc1ccccc1Cc1ccccc1`, for which the Potency is 21.3 µM (active) in assay [12], 21.3 µM (active) in assay [3], 21.3 µM (active) in assay [6] and 33.5 µM (active) in assay [9]. The Potency entry in [2], in assay [5], in assay [19], in assay [7], in [17] and in assay [8] was “inactive” throughout. Besides, the Potency entry in [10] is “inactive”. In addition, in assay [11], the outcome was inactive.
As for `C[N+]1(C)CCC(OC(=O)C(O)(c2ccccc2)C2CCCC2)C1` (stereo not drawn), the Potency in [1] was 26.8 µM (active). Also, the Potency result in assay [13], in assay [3], in [18], in assay [5], in [6] and in assay [19] was “inactive” each time. Moreover, the Potency entry in [14], in assay [7], in assay [16], in [17], in [8] and in assay [9] was “inactive” each time. Further, the Potency entry in assay [10] is “inactive”. Moreover, the result in assay [11] was inactive.
Regarding `COc1ccc2cccc(CCNC(C)=O)c2c1`, the Potency result in [20], in [13], in [3], in assay [18], in [4] and in assay [5] was “inactive” each time. In addition, the Potency result in [19], in [14], in assay [15], in assay [7], in assay [17] and in [8] was “inactive” each time. The Potency result in assay [9] and in assay [10] was “inactive” throughout. Further, the call in [11] was inactive.
For the molecule `Clc1ccc2c(c1)CCc1cccnc1C2=C1CCNCC1`, the Potency result in assay [1], in [2], in assay [13], in [18], in assay [4] and in assay [5] was “inactive” in each case. Moreover, the Potency entry in assay [6], in assay [19], in [14], in assay [7], in assay [17] and in assay [8] was “inactive” in each case. Also, the Potency is 23.9 µM (active) in assay [12] and 11.9 µM (active) in assay [9]. The call in assay [11] was inactive.
